TRPV1 ag – agonists of human vanilloid receptor 1 (TRPV1); AID 540275; TRPV1-expressing cells, Fluo-8 calcium influx, agonist mode; activation, % at 8.33 µM; 320,000 compounds, 0.19% hits; in the data active = activation above about 80%; inconclusive = between about 30% and that limit; also: 0% is about no effect
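TRPV1-expressing cells were cultured overnight at 35.5C and loaded with Fluo-8 calcium dye for 40 to 90 min at room temperature. After a 10 s baseline, compound was added and calcium influx was read kinetically for 3 min (ex 480/em 520 nm).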
TRPV1 potentiator – human TRPV1 potentiation | TRPV1-expressing cells, Fluo-8 calcium influx, capsaicin EC20 potentiation | potentiation, % at 8.33 µM | 320,000 compounds, 0.02% hits; in the data active = potentiation above about 80%; inconclusive = between about 30% and that limit; also: 0% is about no effect
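Fluo-8 calcium influx in TRPV1-expressing cells, kinetic read (ex 480/em 520 nm). Compound added and read 3 min for agonist activity, followed by capsaicin at EC20 final and 2 min further read for enhancement.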
CBFb-RUNX1 inh – CBF-beta/RUNX1 interaction disruption. Q01196+Q13951. AlphaScreen CBFb-His/RUNX1-biotin binding, biochemical. Potency, µM (highest dose often 59.8 µM), for the others: top-dose activity, negative = inhibition, usual class: inhibitors. 230,000 tested, under 10 active. AID 1477; also: % of control where 0% means no effect
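AlphaScreen proximity signal reports loss of binding between His-tagged CBF-beta and biotin-labelled RUNX1, each at 30 nM. Proteins are pre-associated for 20 minutes, compounds added for 15 minutes, then beads for 90 minutes, all at ambient temperature.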
Luc counter – blocks Kinase-Glo luciferase, a counter-screen artifact; Q27757; Kinase-Glo luciferase, ATP luminescence, 8 min; Potency, µM (series often up to 38.3 µM), inactives show at the top dose activity change, negative = inhibition, actives largely listed as inhibitors; 200,000 compounds, 0.28% hits; AID 1379; also: potency is read from the fitted curve at half-maximal effect; % is scaled to controls: 0 for no effect and ±100 for the full control effect; nearly all actives have a fitted effect of over 60% in size
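Luminescence was the read-out, taken after 8-minute incubation at ambient temperature. Luciferase turned over luciferin with 10 uM ATP in imidazole pH 7.2 buffer containing KCl, MgCl2, Tween 20 and BSA.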
MBNL1-CUG inh – MBNL1-poly(CUG) RNA binding inhibition; Potency, µM (doses to about 57.5 µM), for the others: at the top dose activity change, negative = inhibition, most hits filed as inhibitors; 280,000 compounds, 0.036% hits; AID 2675; Q9NR56; TR-FRET MBNL1-His/biotin-(CUG)12 binding, 665/545 ratio; active = well fitted inhibition curve with a large enough effect in the signal ratio, with a control signal flat, not every such curve was filed as active; inconclusive = small, poorly fitted or top-dose-only effect, or effect the other way, or a change in a side signal; inactive = no such curve, though single readings can be large or run the other way; the % refers to the signal ratio; also: potency is read from the fitted curve at half-maximal effect; % is scaled to controls: 0 for no effect and ±100 for the full control effect
Target sequence (Q9NR56 whole entry, looked up): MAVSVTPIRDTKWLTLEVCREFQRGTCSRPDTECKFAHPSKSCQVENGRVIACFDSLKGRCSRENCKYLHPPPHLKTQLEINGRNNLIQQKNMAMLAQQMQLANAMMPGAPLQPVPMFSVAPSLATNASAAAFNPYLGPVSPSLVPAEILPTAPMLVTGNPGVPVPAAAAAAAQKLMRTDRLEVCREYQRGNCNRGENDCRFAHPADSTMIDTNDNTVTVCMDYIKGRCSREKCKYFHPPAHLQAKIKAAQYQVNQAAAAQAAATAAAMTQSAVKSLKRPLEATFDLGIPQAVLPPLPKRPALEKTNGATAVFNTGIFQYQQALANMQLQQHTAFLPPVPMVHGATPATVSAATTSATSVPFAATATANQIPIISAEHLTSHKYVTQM
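His-tagged MBNL1 binding to biotinylated (CUG)12 RNA was measured by TR-FRET using terbium anti-His antibody (0.055 ng/ul final) and streptavidin-XL665 (5 nM final). Compounds were titrated 92 nM to 58 uM; 60 min at room temperature.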
TCR activator – T cell receptor activation; Potency, µM (highest dose often 9.22 µM), inactives show at the highest dose activation of IL-2 secretion, actives largely listed as activators; AID 504894; primary human leukocytes, anti-CD3, IL-2 HTRF, 48 h; 330,000 tested, under 10 active; also: % of control where 0% means no effect
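Compounds are tested in HTS on primary human leukocytes co-incubated with a-CD3 beads for 48 hr. IL-2 output is measured by time-resolved FRET.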
* = called active by the depositor; ? = inconclusive; . = no result shown; [ ] = remark or other dose. Compounds with a hit are over-represented: about 0.35% of the library has one in this group of screens. Unless noted, calls follow the shape of the dose curve; as a rule, active = well fitted curve in the direction sought with a large enough effect; inconclusive = small, poorly fitted or top-dose-only effect, or another doubt; inactive = no such curve, though single readings can be large; an effect the other way counts as inactive or inconclusive.

SMILES	TRPV1 ag	TRPV1 potentiator	CBFb-RUNX1 inh	Luc counter	MBNL1-CUG inh	TCR activator
Cc1ccc(CC(=O)NCCCc2ccccc2)cc1	80.3*	-18.6	1.1%	-5.7%	2.9%	7.4%
COc1cccc2oc(-c3ccccc3)cc(=O)c12	.	.	-0.4%	15.8µM*	.	.
COc1oc(=O)c2cc(N)ccc2c1Cl	.	.	5.0%	.	.	.
CC(C)C12CC[C@@]3(CC[C@H]4[C@@](C)(CCC[C@]4(C)C(=O)O)[C@@H]3C1)[C@@H](CN)C2	.	.	.	-1.7%[7.66 µM]	.	.
COc1ccc(CCNC(=O)CCCOc2cccc(C)c2C)cc1OC	83.4*	12.6	8.5%	.	-4.4%	-3.8%
CCc1ccc(C(C)NC(=S)NCc2ccc(F)cc2)cc1 (stereo not given)	?	-1.2	.	.	0.1%	-1.3%
CC1CCN(CCCCOc2ccc(Cl)cc2)CC1	1.0	?	.	.	-9.4%	-3.1%
Cc1cc(=O)[nH]c(N/N=C/c2sccc2C)n1	-2.1	-4.3	-2.1%	11.2µM*	.	-9.3%
CN(C)c1ccc(/C=C/C(=O)c2cccnc2)cc1	84.9*	-3.5	5.7%	.	?	-2.2%
CCOC(=O)c1ccc(Nc2ncnc3c2cnn3C)cc1	82.5*	2.3	4.1%	.	5.0%	1.1%
CCc1nc(Nc2ccccc2)c2oc3ccccc3c2n1	84.2*	-6.7	7.8%	-0.9%	10.1%	-8.0%
C[C@@]12CC[C@@H]3[C@@H](CC[C@H]4C[C@@H](O)CC[C@]43C)[C@H]1CC[C@@H]2c1cc(C(F)(F)F)n[nH]1	.	.	.	-6.0%[7.66 µM]	.	.
CCCCCCCCCCCCC1CO1 (stereo not given)	.	.	11.2%[21.7 µM]	.	.	.
N=C(N)SCCSC(=N)N	.	.	.	-7.1%[7.66 µM]	.	.
C[C@@]12C[C@H](O)C3[C@H](CCC4=CC(=O)CC[C@]43C)[C@H]1CC[C@@H]2c1csc(N)n1 (stereo not given in full)	.	.	.	1.0%[7.66 µM]	.	.
Cc1ccc(S(=O)(=O)/C=C\C#N)cc1	.	.	10.2%[21.7 µM]	-1.3%	.	.
COC(=O)N[C@@H](c1ccc(Br)cc1)C(C(=O)OC)C(=O)OC	.	.	-6.9%	-1.6%	.	.
CN(C)c1ccc(NC(=O)c2cccc([N+](=O)[O-])c2)c2ccccc12	83.0*	-12.3	.	.	?	0.7%
CCC(C)(C(=O)NC1CCCC1)N(C)C(=O)c1ccccn1 (stereo not given)	5.4	88.7*	0.6%	0.7%	3.5%	-20.6%
Clc1ccccc1Nc1nnc(-c2ccncc2)s1	?	-28.1	14.7%	1.26µM*	.	-0.6%[46.1 µM]
CC(C)(C)c1ccc(NC(=O)N2CCCN(c3ccc([N+](=O)[O-])cn3)CC2)cc1	92.3*	-16.4	1.0%	.	?	-2.4%
O=[N+]([O-])c1cccnc1N/N=C/c1ccccc1O	-4.2	-4.1	-2.7%	2µM*	11.8%	4.7%
Cc1c(O)ccc(/C=N/Nc2ncccc2[N+](=O)[O-])c1O	-0.8	-6.1	.	.	?	4.2%
COc1cccc(C2=Nn3c(nnc3-c3ccccc3C)SC2)c1	.	.	-11.9%	.	.	.
O=C(Nc1ccc2c(c1)nc1n2CCOC1)c1ccco1	2.6	-6.0	3.5%	-15.0%	-9.5%	3.6%
SMILES	TRPV1 ag	TRPV1 potentiator	CBFb-RUNX1 inh	Luc counter	MBNL1-CUG inh	TCR activator
O=C1NN(C(=O)Nc2ccc(Br)cc2)C(c2ccccc2)C1c1ccccc1 (stereo not given)	.	.	8.0%	.	.	.
Cc1ccc(N2CCN(S(=O)(=O)N3CCCCC3)CC2)cc1C	17.1	-26.8	4.3%	-0.9%	-8.5%	-1.4%
O=c1c2ncn([C@@H]3O[C@@H]4COP(=O)(O)O[C@H]4[C@H]3O)c2nc2[nH]c(-c3ccccc3)cn12	.	.	22.3%	.	.	.
Oc1cc(CN2COc3ccccc32)c(O)cc1CNC1CCCCC1	.	.	.	-2.0%[7.66 µM]	.	.
Clc1ccc2nc(-c3ccccc3)[nH]c2c1	.	.	-5.9%[21.7 µM]	11.2µM*	.	.
Cc1cc(C)c(NN=c2c(=O)c3ccccc3c2=O)c(C)c1	0.5	-4.2	-13.5%	-4.1%	-1.2%	2.5%
COc1ccc(CC(=O)Nc2oc(-c3ccccc3)c(-c3ccccc3)c2C#N)cc1OC	84.1*	-2.8	-0.6%	-0.2%	-0.4%	8.4%[46.1 µM]
O=C(Nc1cccc(O)c1)c1noc2c1CCc1ccccc1-2	?	-18.1	-4.6%	14.1µM*	-3.7%	0.6%
Cn1c2ccccc2c2ncn(Cc3ccc(F)cc3)c(=O)c21	80.3*	-2.5	-6.6%	.	.	-4.9%
Nc1ccc(O)c2c1C(=O)c1ccccc1C2=O	-2.4	2.1	0.4%	12.6µM*	?	4.1%
O=C(/C=C\Nc1ccccc1Br)c1ccc2c(c1)OCO2	8.7	-1.9	-23.0%	10µM*	?	3.6%
CCN(C(=O)COC(=O)c1cncc(Br)c1)C1CCS(=O)(=O)C1 (stereo not given)	6.1	80.3*	4.5%	-2.0%	7.1%	-2.1%
O=C(NCCSCc1c(F)cccc1Cl)Nc1ccccc1	82.8*	17.4	.	.	-1.5%	0.8%
COC(=O)c1sccc1N/N=C/c1ccc(OC)c(OC)c1OC	2.9	-1.6	?	-3.3%	.	1.5%[46.1 µM]
CCc1nc(Nc2ccc(F)cc2)c2oc3ccccc3c2n1	?	5.5	.	.	-3.0%	-0.1%
c1ccc2c(c1)Cc1cc3cc4c(cc3nc1-2)OCO4	.	.	-26.5%	2.82µM*	.	.
C=CC1=C2C=C(C3CC3)N(CCCOC(C)C)C=C2C(=O)C(C)(OC(=O)c2ccco2)C1=O (stereo not given)	.	.	-1.1%[13.1 µM]	-2.1%[7.66 µM]	.	.
COc1cccc2oc(-c3ccc(O)cc3)cc(=O)c12	.	.	22.2%[21.7 µM]	-18.9%	.	.
Cn1c(SC(C(=O)Nc2ccc(F)cc2)c2ccccc2)nc2ccccc21 (stereo not given)	84.6*	-3.5	4.0%	1.4%	?	-1.7%[46.1 µM]
c1ccc(Nc2ncnc3c2oc2ccccc23)cc1	81.0*	-4.5	15.2%	0.7%	9.8%	-6.7%
CCc1ccc(NC(=O)c2cc(C)on2)cc1	?	-21.5	5.4%	-5.9%	5.2%	.
Cc1cc(C)c(O)c(NC(=S)NC(=O)Cc2ccccc2)c1	80.6*	4.6	.	.	-6.8%	2.3%
Cc1cccc(N2CCN(C(=O)N3CCOCC3)CC2)c1C	9.4	-6.8	4.7%	-1.8%	5.7%	-0.3%
O=C(N/N=C/c1ccccc1Cl)c1n[nH]c2c1CCCC2	-6.5	11.2	-1.8%	3.16µM*	.	2.9%[46.1 µM]
O=[N+]([O-])c1ccc2c(N=Nc3ccc4ccccc4c3O)c(O)cc(S(=O)(=O)O)c2c1	.	.	.	-15.7%[7.66 µM]	.	.
O=c1c(=NNc2ccccc2Cl)c(=O)c2ccccc12	1.9	0.8	-8.6%	6.31µM*	19.7%	0.5%
CC(C)(C)c1ccc(/C=C/C(=O)Nc2cccnc2)cc1	101.4*	-19.5	.	.	9.8%	-6.8%
COc1cccc(CCNC(=O)CCc2nnc(-c3ccc4c(c3)OCO4)o2)c1	0.5	2.8	.	.	-9.2%	-1.3%
CCOC(=O)CCCCC(=O)c1[nH]c(=O)[nH]c1CSc1nc(-c2ccccc2)c(C#N)c(=O)[nH]1	1.0	?	-12.8%	0.3%	7.08µM*	-3.2%
